Whole data set: some 33,000 sequences, median “E-score (-0.5 to 0.5)” near -0.013, cut for the highest 2% near 0.3. The full list was thinned out, with the highest values kept by preference.
molecular target: T1, Msn1 (UniProt P22148); assay: PBM E-score (8-mer binding enrichment) (E-score (-0.5 to 0.5)); higher = stronger / more preferred TF binding; settings: protein concentration: 200 nM; construct: GST-full length
T1 sequence: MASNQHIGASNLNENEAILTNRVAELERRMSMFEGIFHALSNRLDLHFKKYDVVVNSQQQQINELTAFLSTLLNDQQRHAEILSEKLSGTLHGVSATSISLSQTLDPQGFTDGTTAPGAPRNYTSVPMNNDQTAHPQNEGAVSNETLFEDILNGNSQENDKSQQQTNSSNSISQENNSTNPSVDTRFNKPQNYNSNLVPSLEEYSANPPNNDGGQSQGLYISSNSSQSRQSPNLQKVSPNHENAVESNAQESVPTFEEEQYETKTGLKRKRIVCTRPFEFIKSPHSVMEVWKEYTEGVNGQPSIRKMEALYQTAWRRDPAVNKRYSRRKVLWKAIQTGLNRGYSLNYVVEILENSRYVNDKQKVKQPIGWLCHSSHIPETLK
Method: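 Universal 'all 10-mer' protein binding microarrays (Agilent AMADID 015681) probed with GST-tagged S. cerevisiae TFs (full-length or DBD) made by in vitro transcription/translation (PURExpress), about 100-200 nM. Bound TF was detected with fluorescent anti-GST. Each ungapped 8-mer (which stands for itself and its reverse complement) is scored by the PBM enrichment score (E-score), a modified Wilcoxon-Mann-Whitney statistic from -0.5 to +0.5, computed with the Universal PBM Analysis Suite. Scale: above 0.35 generally sequence-specific binding.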

Sequence	PBM E-score
AGACAATG	0.295
GTTGACAA	0.269
CTGGAAGC	-0.225
TCAGACCA	-0.0852
ACCCGCGC	0.0994
ACTTAGCG	0.074
ATACAGCA	0.103
GACTCCCC	-0.207
ACAGACAT	0.399
CGCGGACA	0.329
GGATTTCA	0.0863
ACTCGTAC	-0.0875
ACAGCCGA	-0.16
CTGACATC	0.143
GACAAGTC	0.419
GGACACCC	-0.0113
CAGAGAAG	-0.18
AAGTCCTC	0.244
CAAGATGG	-0.0978
ATGTCTTA	0.423
AGTCTTAA	0.11
GATACAAC	0.212
TCCTGAGA	0.0942
GCTATGAA	-0.00947
CAAGACAC	0.183

Sequence	PBM E-score
CGCGTGTC	0.344
CTTTGTGA	0.126
ATAAATGG	0.0876
AAGCGCTA	-0.0275
GAGCCCGA	-0.128
AAGGGCGG	-0.21
GAATGTGA	0.076
ATGCTACC	-0.126
AAGTACAC	0.192
GATTAATA	0.143
GACATGAA	0.308
GAGAGACA	0.246
TAGAAGGA	-0.21
GCGGCCGA	-0.0302
TGCTGACA	0.125
CTCAGTCA	-0.173
AGGACAAG	0.472
GTTGGACA	0.437
CGTCACAA	0.137
CTGGTACA	0.329
CTGGGCCC	-0.252
CAATGAAA	0.0415
CTGTGAGA	0.00231
GCCGGTAA	0.146
ACATACAG	0.167

Sequence	PBM E-score
CAACGACG	-0.0172
ATAAGGAT	0.161
AGTTGTCC	0.441
ATAATGTC	0.427
CTGACAAA	0.37
GAGGGAGA	-0.218
AACAGCGT	0.0185
CAGAAAGC	-0.0396
AGCGAATG	-0.207
AGTCAGAA	-0.0729
GCCTTTCC	-0.0629
ATTGTACA	0.242
CCTGAACG	-0.104
GTTAGACA	0.33
CTGTGTCC	0.439
CCTGTCTA	0.143
CAGACACG	0.147
ATGTGCTC	0.0447
AACGGATA	0.18
ATGTCAAA	0.323
CGCATGTC	0.426
CCGCTGAG	0.00458
AACTAATA	0.326
GACATTAA	0.431
TAAGTCCA	0.26

Sequence	PBM E-score
AAGGACCA	-0.0926
AAAGGACG	0.032
ACAGACAG	0.222
ATCCCACA	-0.141
AATTTGTA	0.28
ATATGTAA	0.131
GGACTTAC	0.273
TAAGAGTA	0.0785
GCGCAGAA	0.0474
ACAGCCTG	-0.0349
ACGTGACA	0.27
AGAGTAAA	-0.0814
CTTTATAA	0.177
ATTGCGGA	0.145
GAGGACAA	0.466
ACTGGACT	0.105
CACATACA	0.0971
CATGTCCA	0.463
CCAAGGGC	-0.126
ATTGTCCC	0.462
AAGGTACA	0.166
GTTTGTCA	0.299
CAGAAATA	0.0248
ATCAGACA	0.173
CCATTTTC	0.136

Sequence	PBM E-score
AGTGACAA	0.302
CTACGACA	0.311
CAGAAGTA	0.104
CTCGTCCC	0.228
GGTCAAAC	0.114
AAGTGCGC	-0.108
AACAAACC	0.155
AACAAAGC	-0.00117
ATGTGTCA	0.217
GGACATCA	0.396
CACATGAA	0.0613
CGACACAC	0.0525
AAAAATAT	0.208
ATGCAGTC	-0.186
GACATGCA	0.276
CAATGTCC	0.47
CAGGTTGG	-0.102
ACCTCAGG	-0.129
AACATGTC	0.401
CTGGTCCC	-0.218
GTGGACTA	0.144
AGTTACAT	-0.0774
ATTGTCTG	0.34
ATTCAGGC	0.0647
CGTCTCAA	0.00785

Sequence	PBM E-score
GATCGGCC	-0.0564
CTTGTTCA	-0.0388
CCAAATAC	-0.058
CATGTCAA	0.236
AACCTAAA	0.121
CCAATGTC	0.328
AGACAAAG	0.364
CGTCCGAA	0.222
AATATTGG	-0.0454
CTGTCATC	0.0737
ACCCGTTA	0.00896
CGGACAGC	0.182
CAGCCTAC	-0.125
ACATGCGT	0.0734
GCTGTCCA	0.159
CGAGACAC	0.183
CTATGACA	0.375
CGCTGACA	0.314
GATGTCCA	0.458
CTGCGACC	-0.19
ATGTCTCG	0.333
CATATGTC	0.449
ATGCCTGC	-0.145
AGAACTGA	0.0524
CGCCTGGA	-0.0478

Sequence	PBM E-score
ATCCCACG	-0.0996
TAAGGATA	0.13
CGGACGGA	-0.00604
TAGTTTGA	0.113
ACATGTAA	0.255
AGAGTCCG	0.0522
GCGGAGCC	-0.139
AGGGGACG	-0.0829
GTGAGGCA	-0.0279
TTGTACAA	0.337
CAGTTGTA	0.069
GCCGACCA	0.0498
GAGAAACA	0.0761
ATGCGTGC	-0.0193
GACACGCC	0.324
CGTCATAA	0.122
CTTGTGTA	0.114
AGGACCAC	-0.124
AATGCGGA	0.114
GATGTCGC	0.0908
AACAAATC	0.0327
AATATTAG	0.131
ACAGACCG	-0.128
GAGTCATC	-0.114
AGAGTATG	-0.143

Sequence	PBM E-score
TAGACTAA	-0.0893
ACGTCCGA	-0.00037
CAAGGACA	0.484
AGCGTAGG	-0.267
ATTAGACA	0.295
AATTGTCA	0.359
AGGCACCC	-0.241
ATAGGCCA	-0.0607
CGGACGAC	-0.0607
CTCGATGA	-0.0098
CATCTTCA	0.0522
AGCCCTGC	-0.252
CAGTGTCG	0.0205
CGTATGTA	0.148
AGTCGGAG	-0.189
TACAAAAA	0.264
AGCCCTCG	-0.123
ACATAAAA	0.178
CTGTCGTA	-0.0467
GACGTCCA	0.207
AGACACAT	0.197
CGTATGGC	0.0738
AAGTACGG	0.0556
ACATATGG	0.262
ACAAATTA	0.357

Sequence	PBM E-score
ATATATTG	-0.172
CTCCGACA	0.174
AGATTTAT	0.0411
CCGTCCTA	-0.0332
CTCCTTTC	-0.214
ACTTTGTC	0.41
CTCGGTAC	0.0483
CTACATAA	-0.237
ATAGGGCC	-0.158
GAAACGAA	0.115
AGACATAG	0.32
GCGGTACA	0.0441
AAGACATC	0.281
AGTACATG	0.266
CCAGTACA	0.177
CGCAGACA	0.323
GACAGGAA	0.323
GTTGGATA	0.0207
GTCGGATA	0.0474

— the supplement of paper PMC3334620
